Active and inactive are the calls of the source. The calls were made as follows: active = hit-call score of the fitted dose curve at least 0.9, where 1 is the maximum; inactive = score below 0.9.

Consider 21 compounds from PubChem BioAssay (EPA / NIEHS).

Read-out in assay [1]: Thrombomodulin, THBD (gene 7056)
Kind of assay: BSK_CASM3C_Thrombomodulin: BioMAP Diversity Plus: CASM3C Assay for Thrombomodulin Biomarker Activity (AID 2283051).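 Also: thrombomodulin protein level measured by ELISA 24 h after dosing.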 The conditions noted are these: primary human coronary artery smooth muscle cells; actives raise or lower the signal.

Read-out in assay [2]: Tissue Factor, F3 (gene 2152)
In words: BSK_CASM3C_TissueFactor: BioMAP Diversity Plus: CASM3C Assay for Tissue Factor Biomarker Activity (AID 2283052).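 Also: cell surface tissue factor protein level read by ELISA.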 To be noted: primary human coronary artery smooth muscle cells; actives raise or lower the signal.

Read-out in assay [3]: Interferon-gamma inducible Protein 10 (IP10), CXCL10 (gene 3627)
In words: BSK_hDFCGF_IP10: BioMAP Diversity Plus: hDFCGF Assay for Interferon-gamma inducible Protein 10 (IP10) Biomarker Activity (AID 2283053). To be noted: primary human foreskin fibroblasts; actives raise or lower the signal. An outline of the steps: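 Cells: human dermal foreskin fibroblasts. Exposure: 24 h post-dosing. Detection: IP-10 ELISA, with values expressed against DMSO controls and fitted in both directions.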

Read-out in assay [4]: Urokinase-type plasminogen activator receptor (uPAR), PLAUR (gene 5329)
Kind of assay: BSK_CASM3C_uPAR: BioMAP Diversity Plus: CASM3C Assay for Urokinase-type plasminogen activator receptor (uPAR) Biomarker Activity (AID 2283054).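 Also: cell-surface uPAR protein level quantified by ELISA.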 To be noted: primary human coronary artery smooth muscle cells; actives raise or lower the signal.

Read-out in assay [5]: Vascular cell adhesion molecule 1 (VCAM1), VCAM1 (gene 7412)
In words: BSK_CASM3C_VCAM1: BioMAP Diversity Plus: CASM3C Assay for Vascular cell adhesion molecule 1 (VCAM1) Biomarker Activity (AID 2283055).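 Also: VCAM-1 protein level quantified by ELISA on the cells.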 The conditions noted are these: primary human coronary artery smooth muscle cells; actives raise or lower the signal.

Read-out in assay [6]: Collagen III, COL3A1 (gene 1281)
In words: BSK_hDFCGF_CollagenIII: BioMAP Diversity Plus: hDFCGF Assay for Collagen III Biomarker Activity (AID 2283056). The conditions noted are these: primary human foreskin fibroblasts; actives raise or lower the signal. The method, boiled down: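 hDFCGF primary human dermal fibroblasts; 24 h chemical exposure; collagen III by ELISA; bidirectional curve fit vs DMSO baseline (gain or loss of signal).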

Read-out in assay [7]: Epidermal growth factor receptor (EGFR), EGFR (gene 1956)
Kind of assay: BSK_hDFCGF_EGFR: BioMAP Diversity Plus: hDFCGF Assay for Epidermal growth factor receptor (EGFR) Biomarker Activity (AID 2283057). To be noted: primary human foreskin fibroblasts; actives raise or lower the signal. The method, boiled down: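 Dosing human primary skin fibroblasts, then measuring surface EGFR by ELISA at 24 h, gives the endpoint; gains and losses relative to DMSO were fitted in both directions.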

Assay [8] can be described thus: BSK_hDFCGF_Proliferation: Cell Proliferation Assessment in the BioMAP Diversity Plus: hDFCGF Assay (AID 2283059).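 Also: curves fitted for both rise and fall of signal versus DMSO baseline.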 The conditions noted are these: primary human foreskin fibroblasts. The method, boiled down: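 Steps: dose primary human dermal fibroblasts (foreskin); […] fix in 10% TCA; stain with 0.1% SRB; read 560 nm; fit gain or loss of signal against DMSO.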

Read-out in assay [9]: Macrophage colony-stimulating factor (MCSF), CSF1 (gene 1435)
In words: BSK_hDFCGF_MCSF: BioMAP Diversity Plus: hDFCGF Assay for Macrophage colony-stimulating factor (MCSF) Biomarker Activity (AID 2283060). To be noted: primary human foreskin fibroblasts; actives raise or lower the signal. The method, boiled down: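 ELISA read-out of M-CSF in human dermal foreskin fibroblast cultures, 24 h after chemical dosing; gain or loss of signal fitted bidirectionally relative to DMSO baseline.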

Read-out in assay [10]: Interleukin-8 (IL8), CXCL8 (gene 3576)
In words: BSK_hDFCGF_IL8: BioMAP Diversity Plus: hDFCGF Assay for Interleukin-8 (IL8) Biomarker Activity (AID 2283058). The conditions noted are these: primary human foreskin fibroblasts; actives raise or lower the signal. The method, boiled down: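 ELISA read-out of IL-8 from primary human foreskin fibroblast cultures taken 24 h after dosing; values are bidirectional fits relative to DMSO vehicle.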

`Cc1oc(-c2ccccc2)nc1CCOc1cccc2c1ccn2CCC(=O)O`: the result in assay [1], in assay [2], in [3], in [4], in assay [5] and in [6] was inactive. Moreover, the outcome in assay [7], in assay [8] and in [9] was inactive.
Broadly, the AC50 is the concentration giving half of the maximal activity seen. Turning to `CC(=O)OC/C=C(\C)CCC=C(C)C`, the result in [1], in assay [2], in assay [3], in [4], in [5] and in assay [6] was inactive. For the same compound, the outcome in assay [7], in assay [10] and in assay [9] was inactive. In addition, the AC50 in assay [8] was 0.597 µM (active).
Turning to `Oc1ccc2c(c1)OC[C@@H](N1CCC(O)(c3ccc(F)cc3)CC1)[C@H]2O`, the outcome in [1], in assay [2], in [3], in [4], in assay [5] and in [6] was inactive. In addition, the outcome in assay [7], in assay [10], in assay [8] and in [9] was inactive.
As to `Cc1ccc(C(C)C)c(O)c1`, the outcome in assay [1], in assay [2], in assay [3], in assay [4], in assay [5] and in assay [6] was inactive. Also, the result in assay [7], in assay [10], in assay [8] and in assay [9] was inactive.
As to `COc1cc(S(=O)(=O)O)c(C)cc1N=Nc1c(O)ccc2cc(S(=O)(=O)O)ccc12`, the result in assay [1], in assay [2], in [3], in assay [4], in assay [5] and in assay [6] was inactive. Also, the result in assay [7], in assay [10], in assay [8] and in [9] was inactive.
Regarding `CCc1c(C(=O)NN2CCCCC2)nn(-c2ccc(Cl)cc2Cl)c1-c1ccc(Br)cc1`, the outcome in assay [1], in assay [2] and in [5] was inactive. The AC50 is 4.55 µM (active) in [3]; 25.1 µM (active) in assay [4]; 0.483 µM (active) in [6]; 1.65 µM (active) in assay [7]; 3.39 µM (active) in assay [10]; 1.73 µM (active) in assay [8]. The concentration at half-maximal activity (AC50) in assay [9] was 3.75 µM (active).
With `O=C(O)Cc1ccccc1Nc1c(Cl)cccc1Cl`, the result in assay [1], in [2], in [3], in assay [4], in assay [5] and in assay [7] was inactive. The outcome in assay [10] and in assay [9] was inactive. The AC50 in assay [6] and in [8] was 20 µM (active) each time.
In the case of `CCCCc1ccc2c(n1)[C@@H](c1ccc(OC)cc1C[C@H](C)C(=O)O)[C@H](C(=O)O)[C@H]2c1ccc2c(c1)OCO2`, the result in [1], in [2], in assay [3], in assay [4], in assay [5] and in assay [6] was inactive. The outcome in [7], in assay [10], in assay [8] and in [9] was inactive.
Consider `FC(F)(F)C(F)(F)C(F)(F)C(F)(F)C(F)(F)C(F)(F)CCI`, for which the outcome in [1], in [2], in assay [3], in [4], in assay [5] and in assay [6] was inactive. Moreover, the outcome in [7], in assay [10], in assay [8] and in assay [9] was inactive.
As to `Nc1ccc2c(c1)C(=O)c1ccccc1C2=O`, the result in [1], in [2], in assay [5], in assay [6], in assay [7] and in assay [10] was inactive. Besides, in [9], the result was inactive. Further, the AC50 in [4] is 20 µM (active); in assay [8], 4.98 µM (active).
Regarding `O=c1[nH]cc(F)c(=O)[nH]1`, the result in [1], in assay [2], in assay [3], in [4], in assay [5] and in assay [6] was inactive. In addition, the outcome in assay [7] and in assay [9] was inactive. Also, the AC50 in assay [8] was 9.52 µM (active).
For `Clc1cc(Cl)c(Cl)cc1Cl`, the result in assay [1], in [2], in [3], in assay [4], in assay [5] and in [6] was inactive. In addition, the outcome in assay [7], in assay [8] and in assay [9] was inactive.
Consider `CN[C@H]1CC[C@@H](c2ccc(Cl)c(Cl)c2)c2ccc(S(N)(=O)=O)cc21`, for which the outcome in assay [1] was inactive. The AC50 was 9.57 µM (active) in assay [2]; 26 µM (active) in assay [3]; 27.3 µM (active) in [4]; 31.4 µM (active) in assay [5]; 20 µM (active) in assay [6]; 32.7 µM (active) in [7]. Moreover, the concentration at half-maximal activity (AC50) is 10.3 µM (active) in [8] and 20 µM (active) in assay [9].
For the compound `CNC(=O)[C@H]1O[C@@H](n2cnc3c(NCc4cc(Cl)ccc4OCc4cc(C)no4)ncnc32)[C@H](O)[C@@H]1N`, the outcome in assay [1], in assay [2], in assay [3], in [4], in [5] and in assay [6] was inactive. Moreover, the result in [7], in assay [8] and in assay [9] was inactive.
For `CNCc1cc(F)ccc1Oc1ccc(Cl)c(Cl)c1`, the outcome in assay [1], in [2], in assay [4], in assay [5], in [6] and in assay [7] was inactive. Also, the result in assay [10] and in assay [9] was inactive. In [8], the AC50 was 23.8 µM (active).
Consider `Cc1cccc(C)c1O`, for which the outcome in assay [1], in [2], in [4], in [5], in [6] and in assay [7] was inactive. The result in assay [10], in assay [8] and in [9] was inactive.
As for `O=c1c(O)c(-c2ccc(O)c(O)c2)oc2cc(O)cc(O)c12`, the outcome in assay [1], in assay [5], in assay [6] and in assay [10] was inactive. In addition, the AC50 is 4.13 µM (active) in [2]; 20 µM (active) in [3]; 6.66 µM (active) in assay [4]; 11.5 µM (active) in assay [8]; 7.26 µM (active) in [9].
Consider `Cc1ccc2ncccc2c1`, for which the result in [1], in assay [2], in [3], in [4], in [5] and in assay [6] was inactive. Also, the outcome in assay [7], in [8] and in assay [9] was inactive.
As for `CC(C)(C)c1cc(O)c(C(C)(C)C)cc1O`, the AC50 was 4.92 µM (active) in [1]; 20 µM (active) in assay [3]; 9.11 µM (active) in assay [6]; 29.1 µM (active) in [8]; 17.6 µM (active) in [9]. The result in assay [2], in [4], in [5] and in [7] was inactive.
With `Nc1ccccc1N`, the result in assay [1], in assay [2], in assay [4], in assay [6], in assay [7] and in assay [10] was inactive. In addition, in assay [9], the outcome was inactive. Also, the AC50 was 4.05 µM (active) in assay [5] and 16 µM (active) in assay [8].
Consider `CCCCCCCCCCC`, for which the outcome in [1], in [2], in assay [3], in assay [4], in assay [5] and in assay [6] was inactive. Besides, the result in assay [7], in assay [8] and in [9] was inactive.
